Assay results from paper PMC10163288.
Only a sample is shown. No count for the full screen is at hand. A number with no mark means an inactive call.

B1: il10ra_site1_normal_mot_39ab2cb694c8b9c1dc7e65c0d672c93e_0001_000000036_0001_53_65_H_._HHH_b2_05692_af2_0001_0000600025_0000002_0 (protein)
chain: SSSSDEEEEELRELVEEVERLIERNDREEALRVAAEALRLAFRARNPEVLQLLWELAKLLSSSSS
B2: il10ra_site1_sap_13_mot_8756ee2cf497b5429c717dfc0c0bcfd6_0001_000000186_0001_1_13_H_._HHH_b2_05518_af2_0001_0000600027_0000001_0_0001 (protein)
chain: SSSSDLEELARAAVRLIEQAIEWGDEERAKFALLALEMAAEETNDPELRELLEELEKLLRGSSSS
B3: il10ra_site1_sap_25_mot_HHH_b1_08133_000000195_0001_1_19_H_._HHH_b1_03607_0001_0000200023_0000001_0_0001_af2pred_0001 (protein)
chain: SSSSSEEVEELEEEARELIKRNDPEEVLKIIRRLARLAFRLNDPEISKIAIELAELLKKLDSSSS
B4: il10ra_site1_normal_mot_HHH_b2_02337_000000026_0001_38_52_H_._HHH_b2_04211_af2_0001_0000300011_0000002_0 (protein)
chain: SSSSDEEREEIEELIKEFEELLERGDREEAVRVVTEALQFALKLGDQELLKRIWELVKSLSSSSS
B5: il10ra_site1_sap_17_mot_HHH_b1_06914_000000280_0001_1_18_H_._HHH_b2_08155_0001_0000100009_0000001_0_0001 (protein)
chain: SSSSDEANERVWELLREALHIDDPEEAREVVEEAAEIAEERNNRVLLHNIRFLLRQLEKGSSSSS
B6: il10ra_site1_sap_23_mot_HHH_b1_08616_000000009_0001_1_19_H_._HHH_b2_04715_af2_0001_0000100004_0000001_0_0001 (protein)
chain: SSSSSDQEEQLIRALLWFAEWTSNPTARRLMLEQAERHARELGNEELREEVERVEKELEESSSSS
B7: il10ra_site1_normal_mot_HHH_b1_05056_000000217_0001_1_20_H_._HHH_b2_03866_0001_0000200011_0000001_0 (protein)
chain: SSSSSSEEREEVEELLEEAEHVDDLRELARILAEAVRFAYEGKDEEALQLVWEVVRRLFSSSSSS
B8: il10ra_site1_sap_16_mot_HHH_b2_00943_af2_000000149_0001_1_17_H_._HHH_b1_06222_0001_0000300032_0000001_0_0001_af2pred_dldesign_0_af2pred (protein)
chain: SSSSSPENEELVRLIREVAELLYDGKPEEAREKLKEAEELTEKLGDEIFKRNIELLRKELESSSS
B9: il10ra_site1_sap_16_mot_HHH_b1_06789_af2_000000041_0001_1_20_H_._HHH_b1_04240_af2_0001_0000500015_0000001_0_0001 (protein)
chain: SSSSSDEEYEEEVERLLEEAEKIPDPREAAEVLLKALRVALRGNDPELLHLVWEVLEEISSSSSS
B10: il10ra_site1_normal_mot_HHH_b1_06057_000000129_0001_22_38_H_._HHH_b2_05766_0001_0000200026_0000001_0 (protein)
chain: SSSSDRTARWSVEFALRVAEELAKRDPERARELLEHLAELLKEARDEELLEEVERLLEEIGSSSS
B11: il10ra_site1_normal_mot_HHH_b2_08287_af2_000000247_0001_1_16_H_._HHH_b2_07820_0001_0000300057_0000001_0_af2pred_0001 (protein)
chain: SSSSDEEEEEVKELLEEAKRIDDPRERTRVLVEAYALAFELNNPELEELVKEVAIELLERSSSSS
B12: il10ra_site1_sap_19_mot_HHH_b1_04514_000000156_0001_1_18_H_._HHH_b1_01679_0001_0000100001_0000001_0_0001_af2pred_0001 (protein)
chain: SSSSSSEAEKEVAKILIEVLRLNDEEAAERISHLLIRLIVEGDERLIEEIRELFEEVEENSSSSS
B13: il10ra_site1_normal_mot_HHH_b1_05672_af2_000000246_0001_1_19_H_._ems_3hC_444_af2_0001_0000400050_0000001_0 (protein)
chain: SSDLREEFSRVLIRAVRAAARHDEEKAEELVRRAEEIAEELGDEELERYVEIVKNFVESATRSSS
B14: il10ra_site1_sap_24_mot_HHH_b2_00622_af2_000000153_0001_40_57_H_._1ad9cd31332199d645683f25bccb3f2f_0001_af2_0001_0000400010_0000001_0_0001 (protein)
chain: SSSSSDEEAEEQVEELLEEAKRIEDREEVLRLLIEANRIAFRAGNDELQREIWRVAQELSSSSSS
B15: il10ra_site1_sap_19_mot_HHH_b1_01585_000000217_0001_1_18_H_._HHH_b1_05870_af2_0001_0000200018_0000002_0_0001 (protein)
chain: SSSSSRAEKVREILEEVVELQRQGDKEEAERLLEELLEELEELGDVNSLVNVEYLLRAVRKSSSS
B16: il10ra_site1_normal_mot_HHH_b1_01827_000000263_0001_1_19_H_._HHH_b2_07433_0001_0000500029_0000001_0_af2pred_0001 (protein)
chain: SSSSSTEEVERVIKLIRRALEIEDEEERRRLLEEAVELAEEGGNLVLLISARFALEDVEQSSSSS
B17: il10ra_site1_sap_10_mot_HHH_b1_05704_af2_000000048_0001_1_18_H_._HHH_b2_04382_0001_0000100002_0000001_0_0001_af2pred_0001 (protein)
chain: SSSSSEEEERVELALRFVKFLLKAGDPEAARFFVEWALEKAKELGNEELEEEAEELLREARSSSS
B18: il10ra_site1_sap_18_mot_HHH_b2_04327_000000030_0001_41_55_H_._HHH_b2_03484_af2_0001_0000400008_0000001_0_0001_af2pred_0001 (protein)
chain: SSSSSSSEEEELMQLAAEISRHASPEEIRRLFELLVRLYHEGDPELKEELRELIEEIKSSSSSSS
B19: il10ra_site1_normal_mot_HHH_b2_07144_000000289_0001_1_18_H_._HHH_b1_03935_0001_0000100008_0000001_1 (protein)
chain: SSSSSEEAEELYELSREVAHLHREGDEEEAKRLLEEAIELAEELGNFNILFALELLLRQLSSSSS
B20: il10ra_site1_sap_20_mot_HHH_b2_00093_af2_000000025_0001_40_54_H_._HHH_b2_05679_0001_0000100006_0000001_0_0001_af2pred_0001 (protein)
chain: SSSSSIHERDVELALLAARLLAERGDPEAVREALELARRQAESTNNEELEELVEEVERELSSSSS
B21: il10ra_site1_normal_mot_8756ee2cf497b5429c717dfc0c0bcfd6_0001_000000186_0001_1_13_H_._HHH_b1_06578_af2_0001_0000300032_0000001_1_af2pred_0001 (protein)
chain: SSSSSIAEEVFRLLREAAELYHEGDKEKAEEILKEAEELAEEANDEIAKVIIEFLKRAIENSSSS
B22: il10ra_site1_normal_mot_HHH_b1_00566_000000151_0001_22_39_H_._HHH_b1_00313_af2_0001_0000700014_0000001_0 (protein)
chain: SSSSDEREEIAILVAEAIILAERRGDKEVAEELWQLLVEAYYHGDPELFREVEELAEKFLSSSSS
B23: il10ra_site1_sap_26_mot_HHH_b2_06857_af2_000000179_0001_42_54_H_._HHH_b1_00069_af2_0001_0000100009_0000001_0_0001_af2pred_0001 (protein)
chain: SSSSSEEREEIYRLIREALELLANGNPEEAEEVLEEAERLAKEANSPLFEFALEAARRKVKSSSS
B24: il10ra_site1_normal_mot_HHH_b2_08186_000000021_0001_43_56_H_._HHH_b1_02914_0001_0000400023_0000001_0 (protein)
chain: SSSSDREERIQELLEEAEELAKEGNPEEAARLLQEAIRLAFELGDEELLKEIWEVLRKVASSSSS
B25: il10ra_site1_normal_mot_HHH_b2_08186_000000021_0001_43_56_H_._HHH_b2_05014_af2_0002_0000100001_0000002_0 (protein)
chain: SSSSDEEELRELIEEAEELLERGNPEEALEVVLRALQLAFELSNAETLQRIWELLKRIATSSSSS
B26: il10ra_site1_sap_21_mot_HHH_b2_02463_af2_000000222_0001_1_19_H_._HHH_b1_01285_0001_0000200013_0000001_0_0001 (protein)
chain: SSSSDEANQEALELVVEAVRLALRGNPEEAKEVLEEARELAREGNNERLVKMIEDMLRALDSSSS
B27: il10ra_site1_sap_26_mot_HHH_b1_01707_000000240_0001_1_17_H_._HHH_b2_07405_0001_0000500060_0000001_0_0001 (protein)
chain: SSSSDQEFARLMMEALHLAFQLRDPETLRELWELYRRYAEEGDPRYEEALEELLEELRERSSSSS
B28: il10ra_site1_normal_mot_HHH_b2_03328_af2_000000127_0001_1_19_H_._f3d5fbb9806109dc41c8faca98c9de00_0001_1_0001_0000300008_0000002_0_af2pred_dldesign_0_af2pred (protein)
chain: LELSRLLSDAVITAKNPELAQRLAEVAREIAEDPSKLEELLAELLEEAKAAGDEEVVALLEKALE
B29: il10ra_site1_normal_mot_HHH_b2_06767_000000020_0001_41_56_H_._HHH_b2_06012_0001_0000200016_0000002_0_af2pred_0001 (protein)
chain: SSSSSVHEAAQLLLRVARALKEGDEELLEELRKELEELLKKLDDERARLAVRAALAAIKNFSSSS
B30: il10ra_site1_sap_27_mot_HHH_b1_06128_000000102_0001_1_20_H_._HHH_b1_02043_af2_0001_0000100004_0000002_0_0001 (protein)
chain: SSSSDVEEEVRELLEEAQRYYEEGNPQEVFRLIEEAIKVASEHGDEEAQKLVHEFLHEMFGSSSS
B31: il10ra_site1_normal_mot_HHH_b2_00984_000000042_0001_1_20_H_._HHH_b1_04863_af2_0001_0000500015_0000001_0 (protein)
chain: SSSSSDEEEELEELLEQLKKALEENDRELVAQLARRLVQLAFRLSDPEALQEAWELIRLLSSSSS
B32: il10ra_site1_normal_mot_HHH_b1_01821_000000158_0001_23_39_H_._HHH_b1_04578_0001_0000500034_0000001_1 (protein)
chain: SSSSSEFQRLAQRAVQLAFRLSDQEVLRRIWELFKRYIEEGDPRLEEELEELLEELEERGSSSSS
B33: il10ra_site1_normal_mot_HHH_b2_00277_af2_000000172_0001_1_17_H_._HHH_b1_06276_0001_0000100006_0000001_0_af2pred_0001 (protein)
chain: SSSSSSTEEEVEELLEEAKRIEDPEERSYVLTEAWALAYRLNDPELEREIEEVAKRLTSSSSSSS
B34: il10ra_site1_sap_17_mot_HHH_b2_04681_000000155_0001_43_57_H_._HHH_b2_07038_af2_0001_0000400013_0000001_0_0001_af2pred_dldesign_0_af2pred (protein)
chain: SSSSSSSDPERILALIRRALEEEDPEKARELLEEALRLAKEAGNEVAIRAAEYLLRQVSSSSSSS
B35: il10ra_site1_normal_mot_HHH_b2_03328_af2_000000127_0001_1_19_H_._HHH_b1_08499_0001_0000200023_0000001_0 (protein)
chain: SSSSDVAEEAYELSRRAAELLYQGNPEEARELLEEAEELLKERGDHVILFAVRLLLRILNSSSSS
B36: il10ra_site1_normal_mot_HHH_b2_00475_000000107_0001_44_57_H_._HHH_b2_03520_0001_0000400025_0000001_0 (protein)
chain: SSSSDEEEVSHLLFRALQLLEEGDKEEAEELVEEAKRIAEESNDPELERYVEIAEHFVKAHSSSS
B37: il10ra_site1_sap_33_mot_HHH_b2_07521_000000141_0001_20_37_H_._HHH_b2_01915_0001_0000700039_0000001_1_0001 (protein)
chain: SSSSSEEVEELLEQARELAEEGDFEEAAKLLLEALQIAAELQDPELLRLVWEVLHEVARLNSSSS

Each binder was assayed against il10ra, Q13651 (assay: yeast display titration).
Chain of il10ra, Q13651 (Q13651 whole entry): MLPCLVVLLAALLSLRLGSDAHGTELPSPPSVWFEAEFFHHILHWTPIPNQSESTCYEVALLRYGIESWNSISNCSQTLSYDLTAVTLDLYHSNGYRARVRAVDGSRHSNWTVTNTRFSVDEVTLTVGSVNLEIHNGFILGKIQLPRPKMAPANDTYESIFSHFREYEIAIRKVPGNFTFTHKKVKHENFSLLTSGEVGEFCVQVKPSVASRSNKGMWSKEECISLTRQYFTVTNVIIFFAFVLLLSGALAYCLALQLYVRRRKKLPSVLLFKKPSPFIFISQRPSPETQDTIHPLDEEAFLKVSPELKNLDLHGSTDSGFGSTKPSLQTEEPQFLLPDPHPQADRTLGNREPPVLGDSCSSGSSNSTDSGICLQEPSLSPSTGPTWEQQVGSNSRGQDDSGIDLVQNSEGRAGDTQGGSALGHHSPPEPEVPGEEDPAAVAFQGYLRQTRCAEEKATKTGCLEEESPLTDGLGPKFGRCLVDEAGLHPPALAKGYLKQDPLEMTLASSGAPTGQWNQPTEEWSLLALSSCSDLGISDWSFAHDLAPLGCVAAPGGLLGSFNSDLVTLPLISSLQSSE

Binder | apparent Kd
B1 | no binding seen
B2 | no binding seen
B3 | > 0.233 µM
B4 | no binding seen
B5 | no binding seen
B6 | no binding seen
B7 | no binding seen
B8 | no binding seen
B9 | no binding seen
B10 | no binding seen
B11 | no binding seen
B12 | no binding seen
B13 | no binding seen
B14 | no binding seen
B15 | no binding seen
B16 | no binding seen
B17 | no binding seen
B18 | no binding seen
B19 | no binding seen

Binder | apparent Kd
B20 | no binding seen
B21 | no binding seen
B22 | 0.233 to 0.399 µM (active)
B23 | no binding seen
B24 | no binding seen
B25 | no binding seen
B26 | no binding seen
B27 | no binding seen
B28 | no binding seen
B29 | no binding seen
B30 | no binding seen
B31 | no binding seen
B32 | no binding seen
B33 | no binding seen
B34 | no binding seen
B35 | no binding seen
B36 | no binding seen
B37 | > 2.78 µM
